Results reported in PubChem BioAssay AID1053175 (ICCB-Longwood Screening Facility, Harvard Medical School, 2014).
“And” between values parts separate entries of the source, which are not always exact repeats. Equal values may be shown once. Hit rate of the full screen: of about 330,000 compounds, about 700 (0.21%) were called active. The entries come from a sample that favours actives as a whole. Values without a mark were called inactive.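 The calls were made as follows: active = OD600 absorbance below the run mean of sample wells minus 3.6 SD, in any replicate (cut at about 0.56 in these data); inactive = the rest.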

Assay: antibacterial activity against Escherichia coli – OD600, primary screen (AID 1053175)
Settings: Escherichia coli growth, OD600, 23 h; active compounds read low

SMILES | OD600 absorbance
O=C(O)c1ccc(NN=Cc2ccc(-c3ccc(Cl)cc3Cl)o2)cc1 | 0.671
CC(C(=O)N1CCNCC1)n1cc(CCC(=O)O)nn1 (stereo not drawn) | 0.694
COc1ccc(CN2C(CC(=O)O)c3ccccc3S2(=O)=O)cc1 (stereo not drawn) | 0.676
CC(=NNC(=O)c1ccncc1)c1cc2ccccc2o1 | 0.717
Cc1ccc(C(=O)N2C3CN(C)C(=O)[C@@]2(Cc2ccccc2)C2C(=O)N(C)C(=O)C32)cc1 (stereo partly drawn) | 0.672
COC(=O)[C@]1(Cc2ccccc2)NC(c2ccc(-c3cc(C(C)=O)cs3)cc2)C2C(=O)N(C)C(=O)C21 (stereo partly drawn) | 0.738
O=[N+]([O-])c1cccc(C=NN2CCN(c3ccccn3)CC2)c1 | 0.693
C[C@@]12C(=O)Nc3cc(Cl)ccc3C(=O)N1C1c3cc(Cl)ccc3OCC1C2c1ccccc1 (stereo partly drawn) | 0.696
O=C(/C=C/c1ccc([N+](=O)[O-])o1)NNC(=O)c1ccc(F)cc1 | 0.428 (active)
COc1cc(C=NNC(=O)c2ccc3c(c2)OCCO3)c(Br)c(Br)c1O | 0.727
CS(=O)(=O)N(CC(=O)Nc1ccc(Cl)c(Cl)c1)C1CCCCC1 | 0.703
Cc1c(C(=O)NC(C)C2CC3CCC2C3)cccc1[N+](=O)[O-] (stereo not drawn) | 0.695
Cc1cccc(C)c1NC(=S)N(Cc1cccnc1)Cc1ccccc1Cl | 0.706
OC(CNCC1CCCO1)Cn1c2ccc(Br)cc2c2cc(Br)ccc21 (stereo not drawn) | 0.547 (active)
O=C(C=Cc1ccccc1)NCCSCc1ccccc1Cl | 0.63
Fc1cccc(CCN2CCNCC2Cc2ccccc2)c1 (stereo not drawn) | 0.658
OCC1(CCOc2ccccc2)CCN(Cc2cn[nH]c2-c2ccccc2)CC1 | 0.675
CCn1cc(C(=O)NCCO)c(=O)c2cc(F)c(N3CCN(C)CC3)cc21 | 0.0485 (active)
O=Cc1c(Nc2ccccc2Cl)nc2ccccn2c1=O | 0.678
Cc1occc1C(=O)NN=Cc1cccc2ccccc12 | 0.677
CCOC(=O)C1C2COc3cc(OC)ccc3C2N2C(=O)N(c3cccc(F)c3)C(=O)[C@@]12C (stereo partly drawn) | 0.694 and 0.697 and 0.645
O=C(O)c1cc(O)c2c(c1)C(C1c3cc(C(=O)O)cc(O)c3C(=O)c3c(OC4OC(CO)C(O)C(O)C4O)cccc31)c1cccc(OC3OC(CO)C(O)C(O)C3O)c1C2=O (stereo not drawn) | 0.667
Cc1cc([N+](=O)[O-])cc(C)c1OCC(=O)NN=Cc1ccc(OC(=O)c2ccccc2Br)cc1 | 0.708
